This note sets out measurements from PubChem BioAssay.

Values without a mark were called inactive. Activity calls are given as the source filed them. Cut-off read from the data, not from the text of the source, unless noted: active = inhibition above about 42%; inactive = the rest.

Test [1] concerns the target Nuclear receptor coactivator 3 (Homo sapiens) (UniProt Q9Y6Q9). The test can be described thus: NCOA3 GAL4-fusion reporter inhibition – cell-based, luminescence, quadruplicate, confirmation (AID 588792;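 active = mean inhibition over 43.08%, the solvent-only control mean plus 3 SD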;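 note: 0% = DMSO treated cells and 100% = gossypol at 36 µM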). As to conditions: HEK293 GAL4-SRC3 luciferase reporter, at 3.6 µM, active compounds read high. Background: A reporter such as luciferase makes a cellular process visible.
Test [2] deals with transactivating tegument protein VP16 (Human herpesvirus 1), Gal4-VP16 luciferase reporter. As to the kind of experiment: repression of VP16-driven luciferase reporter – cell-based, luminescence, high throughput, counter-screen for SRC3 inhibitor project (AID 588794; in the data active = inhibition above about 30%). As to conditions: mammalian cells, at 3.6 µM, active compounds read high.
Test [3] addresses Nuclear receptor coactivator 1 (Homo sapiens) (UniProt Q15788). The test can be described thus: NCOA1 GAL4-fusion reporter inhibition – cell-based, luminescence, quadruplicate, confirmation (AID 588820;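 active = mean inhibition above 46.68%, the untreated control wells mean plus 3 SD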;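 note: 0% = DMSO wells and 100% = gossypol 36 µM treated wells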). As to conditions: HEK293 GAL4-SRC1 luciferase reporter, at 3.6 µM, active compounds read high.
The nature of test [4]: repression of VP16-driven luciferase reporter – cell-based, luminescence, high throughput, counter-screen for SRC1 inhibitor project (AID 588824; in the data active = inhibition above about 25%). As to conditions: cell-based VP16 transactivation luciferase luminescence; at 3.6 µM; active compounds read high.
Test [5] is described as follows: StAR promoter reporter inhibitors, counter-screen for LRH-1 inverse agonist project, cell-based, luminescence, high throughput (AID 651611; in the data active = inhibition above about 28%). As to conditions: StAR promoter luciferase reporter counterscreen, at 3.6 µM, active compounds read high. On the technique in general: A counterscreen serves to expose hits that act by an unwanted route or on another target.
In test [6] the target is Nuclear receptor subfamily 5 group A member 2 (Homo sapiens) (UniProt O00482). As to the kind of experiment: NR5A2 activity suppression in reporter cells – cell-based, luminescence, confirmation (AID 651613).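 Note: HEK293T cells co-transfected with LRH-1 and StAR promoter luciferase reporter; 0% = vehicle wells and 100% = parental cells lacking receptor.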 The following applies: cell-based LRH-1 luciferase reporter, inverse agonism; at 3.6 µM; active compounds read high.
Chain of Nuclear receptor subfamily 5 group A member 2 (Homo sapiens) (O00482 whole entry, looked up): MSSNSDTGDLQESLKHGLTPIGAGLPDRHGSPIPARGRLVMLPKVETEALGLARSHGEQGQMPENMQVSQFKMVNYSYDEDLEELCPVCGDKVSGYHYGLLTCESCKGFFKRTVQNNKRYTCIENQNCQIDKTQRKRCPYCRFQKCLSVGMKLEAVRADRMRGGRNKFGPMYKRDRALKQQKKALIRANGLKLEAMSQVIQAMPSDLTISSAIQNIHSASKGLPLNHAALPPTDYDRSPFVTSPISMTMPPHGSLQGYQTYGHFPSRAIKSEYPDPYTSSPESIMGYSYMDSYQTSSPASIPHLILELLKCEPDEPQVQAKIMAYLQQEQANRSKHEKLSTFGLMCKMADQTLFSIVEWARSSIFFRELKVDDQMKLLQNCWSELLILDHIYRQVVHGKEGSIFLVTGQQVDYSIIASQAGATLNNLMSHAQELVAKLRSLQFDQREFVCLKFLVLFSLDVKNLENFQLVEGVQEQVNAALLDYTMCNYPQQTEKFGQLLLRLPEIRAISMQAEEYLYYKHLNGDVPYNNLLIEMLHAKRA
The target in test [7] is Steroidogenic factor 1 (Homo sapiens) (UniProt Q13285). The test can be described thus: inverse agonism at SF1 nuclear receptor – cell-based, luminescence, high throughput, counter-screen for LRH-1 inverse agonist project (AID 651614; in the data active = inhibition above about 44%;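 note: cells cotransfected with StAR promoter reporter and SF1 expression vector; 0% = vehicle on cells with receptor and 100% = vehicle on cells lacking receptor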). The following applies: cell-based SF1 luciferase reporter, at 3.6 µM, active compounds read high.
Chain of Steroidogenic factor 1 (Homo sapiens) (Q13285 whole entry, looked up, the tested form may be a part): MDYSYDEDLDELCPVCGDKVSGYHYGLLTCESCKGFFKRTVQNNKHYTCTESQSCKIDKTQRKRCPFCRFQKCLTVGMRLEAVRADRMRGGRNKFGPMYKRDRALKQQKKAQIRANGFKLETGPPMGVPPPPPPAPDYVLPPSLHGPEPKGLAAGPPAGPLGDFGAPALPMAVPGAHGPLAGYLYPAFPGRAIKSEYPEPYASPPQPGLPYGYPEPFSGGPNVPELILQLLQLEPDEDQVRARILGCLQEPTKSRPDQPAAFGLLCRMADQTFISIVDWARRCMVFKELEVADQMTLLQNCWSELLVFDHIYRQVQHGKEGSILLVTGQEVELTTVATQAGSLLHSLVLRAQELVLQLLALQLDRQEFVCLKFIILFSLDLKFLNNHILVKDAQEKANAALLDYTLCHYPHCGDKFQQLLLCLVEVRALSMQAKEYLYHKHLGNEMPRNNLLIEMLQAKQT
Test [8] in a line: compounds suppressing VP16-driven luciferase signal – cell-based, luminescence, high throughput, counter-screen for LRH-1 inverse agonist project (AID 651615; in the data active = inhibition above about 33%). The following applies: Gal4-VP16 luciferase reporter cells, at 3.6 µM, active compounds read high.

Chain of Nuclear receptor coactivator 1 (Homo sapiens) (Q15788 whole entry, looked up, the tested form may be a part): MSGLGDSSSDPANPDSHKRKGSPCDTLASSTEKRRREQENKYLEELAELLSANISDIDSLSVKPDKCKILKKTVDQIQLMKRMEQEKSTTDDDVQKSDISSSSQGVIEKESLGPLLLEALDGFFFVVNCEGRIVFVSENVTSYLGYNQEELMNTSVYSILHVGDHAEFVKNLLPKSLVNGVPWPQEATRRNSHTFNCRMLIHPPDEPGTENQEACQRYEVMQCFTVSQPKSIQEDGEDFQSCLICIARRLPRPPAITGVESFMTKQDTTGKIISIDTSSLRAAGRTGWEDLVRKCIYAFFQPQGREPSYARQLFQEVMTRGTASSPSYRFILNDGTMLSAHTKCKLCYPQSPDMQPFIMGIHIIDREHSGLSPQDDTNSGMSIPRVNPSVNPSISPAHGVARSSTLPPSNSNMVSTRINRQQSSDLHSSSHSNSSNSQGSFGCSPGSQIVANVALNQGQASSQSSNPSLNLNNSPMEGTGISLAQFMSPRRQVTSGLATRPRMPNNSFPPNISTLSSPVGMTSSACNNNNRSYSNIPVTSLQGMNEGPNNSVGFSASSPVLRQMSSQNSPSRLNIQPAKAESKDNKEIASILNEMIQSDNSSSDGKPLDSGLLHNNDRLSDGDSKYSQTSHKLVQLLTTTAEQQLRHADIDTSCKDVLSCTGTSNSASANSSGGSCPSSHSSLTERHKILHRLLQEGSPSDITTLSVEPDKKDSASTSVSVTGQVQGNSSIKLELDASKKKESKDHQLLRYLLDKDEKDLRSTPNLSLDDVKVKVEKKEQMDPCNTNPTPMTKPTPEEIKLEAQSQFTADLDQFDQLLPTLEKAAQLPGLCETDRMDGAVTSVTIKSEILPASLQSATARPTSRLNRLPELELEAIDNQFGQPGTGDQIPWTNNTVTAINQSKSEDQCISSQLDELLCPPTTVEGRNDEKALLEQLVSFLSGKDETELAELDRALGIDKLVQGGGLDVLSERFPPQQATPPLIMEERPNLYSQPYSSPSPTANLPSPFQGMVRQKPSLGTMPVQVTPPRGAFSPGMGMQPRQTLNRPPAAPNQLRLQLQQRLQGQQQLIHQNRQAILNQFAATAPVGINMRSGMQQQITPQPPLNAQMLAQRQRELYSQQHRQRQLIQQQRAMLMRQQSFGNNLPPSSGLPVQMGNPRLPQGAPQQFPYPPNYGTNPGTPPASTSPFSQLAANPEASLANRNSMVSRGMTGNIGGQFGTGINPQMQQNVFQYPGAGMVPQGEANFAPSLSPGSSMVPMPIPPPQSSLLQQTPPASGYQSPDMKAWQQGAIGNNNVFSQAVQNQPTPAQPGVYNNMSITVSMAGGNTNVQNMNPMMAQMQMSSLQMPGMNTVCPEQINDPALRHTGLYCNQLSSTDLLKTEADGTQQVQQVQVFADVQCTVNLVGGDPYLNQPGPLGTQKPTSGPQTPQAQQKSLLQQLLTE
Chain of Nuclear receptor coactivator 3 (Homo sapiens) (Q9Y6Q9 whole entry, looked up, the tested form may be a part): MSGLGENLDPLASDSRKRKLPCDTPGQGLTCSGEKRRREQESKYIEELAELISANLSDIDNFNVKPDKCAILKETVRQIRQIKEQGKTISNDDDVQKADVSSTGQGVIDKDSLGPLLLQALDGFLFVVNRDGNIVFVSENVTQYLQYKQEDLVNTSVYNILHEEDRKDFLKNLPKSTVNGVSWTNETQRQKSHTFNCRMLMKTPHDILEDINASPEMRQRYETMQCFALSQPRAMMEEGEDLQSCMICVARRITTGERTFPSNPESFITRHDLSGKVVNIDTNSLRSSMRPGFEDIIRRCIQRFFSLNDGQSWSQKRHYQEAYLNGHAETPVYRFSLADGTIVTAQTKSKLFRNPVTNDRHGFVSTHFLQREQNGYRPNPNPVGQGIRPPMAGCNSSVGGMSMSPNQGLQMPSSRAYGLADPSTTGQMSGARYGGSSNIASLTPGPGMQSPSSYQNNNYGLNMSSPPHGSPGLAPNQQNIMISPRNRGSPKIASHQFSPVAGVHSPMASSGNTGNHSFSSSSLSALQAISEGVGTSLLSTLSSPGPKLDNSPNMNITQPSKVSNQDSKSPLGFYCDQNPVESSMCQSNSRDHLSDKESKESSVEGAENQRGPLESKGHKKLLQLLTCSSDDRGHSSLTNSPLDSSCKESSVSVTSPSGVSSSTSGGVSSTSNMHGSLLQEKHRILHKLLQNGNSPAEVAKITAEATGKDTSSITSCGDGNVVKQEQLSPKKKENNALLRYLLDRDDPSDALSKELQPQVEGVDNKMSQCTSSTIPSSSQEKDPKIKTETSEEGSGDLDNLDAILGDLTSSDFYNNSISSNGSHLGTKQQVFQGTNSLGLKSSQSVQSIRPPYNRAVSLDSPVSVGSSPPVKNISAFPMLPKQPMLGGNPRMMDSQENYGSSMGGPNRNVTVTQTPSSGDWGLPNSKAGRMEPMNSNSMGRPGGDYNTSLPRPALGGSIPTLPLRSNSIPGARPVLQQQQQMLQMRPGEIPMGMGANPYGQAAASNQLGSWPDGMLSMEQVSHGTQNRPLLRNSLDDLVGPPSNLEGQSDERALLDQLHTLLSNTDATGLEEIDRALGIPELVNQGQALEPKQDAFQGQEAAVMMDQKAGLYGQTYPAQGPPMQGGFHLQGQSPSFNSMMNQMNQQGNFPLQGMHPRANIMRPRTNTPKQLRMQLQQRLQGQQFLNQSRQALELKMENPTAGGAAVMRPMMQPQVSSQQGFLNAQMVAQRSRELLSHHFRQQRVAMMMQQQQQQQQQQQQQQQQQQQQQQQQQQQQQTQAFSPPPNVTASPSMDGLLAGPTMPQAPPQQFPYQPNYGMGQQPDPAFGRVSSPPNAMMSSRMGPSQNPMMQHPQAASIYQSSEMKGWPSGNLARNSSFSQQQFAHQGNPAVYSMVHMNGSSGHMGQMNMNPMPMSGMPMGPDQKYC

On to `CC(C)=CC(O)C/C(C)=C/COc1ccc2ccc(=O)oc2c1` (stereo not drawn), for which the inhibition (in general, the change of the read-out against control, counted positive when it falls) in test [1] is 17.4%; in test [2], 38.5% (active); in test [3] it was 0.43%; in test [4] it was 40.6% (active); in test [5], -4.64%; in test [6] it was 31.5%. For the same molecule, the values for the inhibition in test [7] and in test [8] were 29.2% and -10.8%, respectively.

Regarding `COc1ccc(C(=O)Nc2nc3ccccc3s2)c(OC)c1`, the inhibition in test [1] is 92.8% (active); in test [2], 91.5% (active); in test [3] it was 84.7% (active); in test [4], 87.5% (active); in test [5] it was 93.4% (active); in test [6], 93.9% (active). Moreover, the inhibition is 92.3% (active) in test [7] and 90.2% (active) in test [8].

On to `Cc1cc(C)nc(NC(N)=NCCc2ccccc2)n1`, for which the inhibition was 75.9% (active) in test [1]; 46.3% (active) in test [2]; 51.5% (active) in test [3]; 49.1% (active) in test [4]; 58.4% (active) in test [5]; 109% (active) in test [6]. The results for the inhibition in test [7] and in test [8] were 88.2% (active) and 93.5% (active), respectively.

On to `CC(=O)NC(c1ccc2ccccc2c1)c1ccc2cccnc2c1O` (stereo not drawn), for which the inhibition was 81.5% (active) in test [1]; 79.2% (active) in test [2]; 70.4% (active) in test [3]; 74.3% (active) in test [4]; 86.3% (active) in test [5]; 104% (active) in test [6]. Besides, the inhibition in test [7] was 87.6% (active); in test [8] it was 79.9% (active).

For the molecule `O=NN(CC(=O)NNc1ccccc1)CC(=O)NNc1ccccc1`, the inhibition in test [1] is 22.6%; in test [2] it was 29.9% (active); in test [3], 9.03%; in test [4], 27.5% (active); in test [5] it was 37.4% (active); in test [6], 58.7% (active). Further, the inhibition in test [7] was 53.1% (active); in test [8], 67.5% (active).

Turning to `Cc1cc2c(=Cc3ccc(N(C)C)cc3)c3ccccc3n2[n+]1C`, the inhibition in test [1] was 44.8% (active); in test [2], 74.8% (active); in test [3] it was 23.9%; in test [4], 74.5% (active); in test [5], 76.2% (active); in test [6] it was 108% (active). In addition, the inhibition in test [7] is 89.4% (active); in test [8] it was 93.4% (active).
